PubChem BioAssay AID1117319 (Southern Research Institute, 2015)
About 1,500 (0.58%) of roughly 260,000 compounds were called active. About 5% were inconclusive and are not listed. Not all results are given here. Measured potencies and affinities stand elsewhere. A number with no mark means an inactive call.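 How the source made its calls: active means inhibition above a set limit at one or more doses, reproduced on every date tested; inconclusive means results disagree between test dates, or hit never tested in dose response; inactive means the rest.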

Each compound was assayed against Virion infectivity factor (Human immunodeficiency virus type 1 group M subtype B (isolate BH10)) + Virion infectivity factor (Human immunodeficiency virus type 1 group M subtype B (isolate BRU/LAI)) + Virion infectivity factor (Human immunodeficiency virus type 1 group M subtype B (isolate PCV12)) + Virion infectivity factor (Human immunodeficiency virus type 1 group M subtype B (isolate HXB2)) + DNA dC->dU-editing enzyme APOBEC-3G (Homo sapiens) (UniProt P69720+P69721+P69722+P69723+Q9HC16) (assay: inhibitors of Vif binding to APOBEC3G peptide, primary screen, biochemical, TR-FRET, GST-Vif 1-94, biotin-A3G peptide, dose response retest (AID 1117319;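 further: Vif residues 1-94 fused to GST binding biotinylated APOBEC3G peptide 110-148; 0% = full assay without inhibitor and 100% = GST in place of GST-Vif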)). Conditions: hits give high values.

How did the inhibition turn out when `CC(OC(=O)CCc1nc2ccccc2[nH]c1=O)C(=O)c1ccccc1` (stereo not given) was run?
Its inhibition is 6.75%.

How did the inhibition turn out when `CC1Cc2ccccc2N1Cc1nc2cc(Cl)ccc2c(=O)[nH]1` (stereo not given) was run?
Its inhibition is 7.91%.

Which inhibition does the source give for `COC(=O)c1ccc2c(=O)[nH]c(CN3c4ccccc4CC3C)nc2c1` (stereo not given) here?
The inhibition was 8.14%.

For `O=C(Cn1cnc2ccccc21)NCCCN1CCOCC1`, which inhibition is on record?
Its inhibition is -5.55%.

Which inhibition does the source give for `O=C(NNS(=O)(=O)c1ccccc1[N+](=O)[O-])c1ccc(F)cc1` here?
Its inhibition is -0.91%.

Which inhibition does the source give for `O=C1NC(=O)/C(=C/c2ccc(N3CCOCC3)o2)N1` here?
The inhibition was 12.2%.

For `O=C1NC(=O)/C(=C\c2ccc(Sc3ccc(Cl)cc3)o2)N1`, which inhibition is on record?
The inhibition was 21.1%.

Which inhibition does the source give for `Cc1nnc(SCC(=O)NNC(=O)c2ccco2)n1-c1ccccc1` here?
Its inhibition is 6.15%.

Which inhibition does the source give for `Cc1cccc(N2CC(C(=O)Nc3ccccc3N3CCOCC3)CC2=O)c1C` (stereo not given) here?
The inhibition was -2.77%.

`CCCCn1c(SCC(=O)Nc2cc(C)on2)nnc1-c1cccnc1` was tested. Which inhibition did it give?
Its inhibition is -3.02%.

Which inhibition does the source give for `CCn1c(SCC(=O)Nc2cc(C)on2)nnc1-c1ccccc1` here?
Its inhibition is -1.57%.

With `CCc1nc(SCC(=O)c2ccccc2)c2c(=O)n(C)c(=O)n(C)c2n1` as the compound, how does the inhibition read?
The inhibition was -11.9%.

Which inhibition does the source give for `CC1(c2ccc([N+](=O)[O-])cc2)NC(=O)N(CC(=O)Nc2cccnc2Cl)C1=O` (stereo not given) here?
The inhibition was -4.51%.

With `CC1=CC(C)(C)N2C(=O)C3(C(C#N)=C(N)Oc4cc(O)ccc43)c3cccc1c32` (stereo not given) as the compound, how does the inhibition read?
Its inhibition is 4.05%.

How did the inhibition turn out when `COc1cc(N=C2C(=O)N3c4c(cccc42)C(C)=CC3(C)C)cc(OC)c1` was run?
The inhibition was -3.94%.

`CN(C)c1oc(-c2ccco2)nc1S(=O)(=O)c1ccc(Br)cc1` was tested. Which inhibition did it give?
The inhibition was 10.3%.

Which inhibition does the source give for `Cc1cc(NC(=O)c2coc(=O)c(Br)c2)ccc1C(C)C` here?
The inhibition was 10.6%.

Which inhibition does the source give for `CC(C)CNC(=O)c1coc(=O)c(Br)c1` here?
Its inhibition is 12.1%.

With `COc1ccccc1NC(=O)c1coc(=O)c(Br)c1` as the compound, how does the inhibition read?
The inhibition was 13.2%.

`O=C(Nc1ccc(Br)cn1)c1ccc2ccccc2c1` was tested. Which inhibition did it give?
Its inhibition is -12.4%.

`O=C(Nc1ccc(Br)cn1)c1cccc(C(=O)Nc2ccc(Br)cn2)c1` was tested. Which inhibition did it give?
Its inhibition is -16%.

Which inhibition does the source give for `O=C(NCCc1ccc(F)cc1)c1coc(=O)c(Br)c1` here?
The inhibition was -6.83%.

`CCCN(CC(=O)Nc1ccccc1OC)C(=O)c1ccc2[nH]c3c(c2c1)CC(C)CC3` (stereo not given) was tested. Which inhibition did it give?
The inhibition was 2.48%.

For `C[C@@H]1NC(=O)[C@H](CC(N)=O)NC(=O)c2cc([N+](=O)[O-])cc(I)c2OCC[C@@H](C(=O)NC(CC(=O)O)C(N)=O)NC1=O` (stereo not given in full), which inhibition is on record?
The inhibition was 10.6%.

Which inhibition does the source give for `Cc1csc(SC(C)C(=O)Nc2ccccc2C)n1` (stereo not given) here?
The inhibition was -12.6%.

How did the inhibition turn out when `Cc1ccc(C2=NC(C)(C)N=C2SCC(=O)Nc2ccc(Cl)cc2)cc1` was run?
Its inhibition is 2.26%.

For `O=C(NC(=S)Nc1cc(-c2nc3ccccc3[nH]2)ccc1Cl)c1ccc2c(c1)OCO2`, which inhibition is on record?
The inhibition was 6.14%.

For `C[C@H]1CN([C@@H](C)CO)C(=O)CCCn2nncc2CO[C@@H]1CN(C)Cc1ccc(Cl)c(Cl)c1`, which inhibition is on record?
Its inhibition is -0.91%.

`CCN(CC)c1ccc(/C=N/NS(=O)(=O)c2ccc(CNC(C)=O)cc2)cc1` was tested. Which inhibition did it give?
The inhibition was -3.65%.

`COc1cccc(OCc2cc(/C=N/NC(=O)c3ccn[nH]3)ccc2OC)c1` was tested. Which inhibition did it give?
The inhibition was 0.65%.

How did the inhibition turn out when `COC(=O)C1=C(N)N(c2ccc(F)cc2)C2=C(C(=O)CCC2)C1c1ccc2c(c1)OCO2` (stereo not given) was run?
The inhibition was -32.1%.

Which inhibition does the source give for `Cn1c(SCCOc2ccc(Cl)cc2)nnc1-c1ccncc1` here?
Its inhibition is 3.6%.

`Cn1c(SCCOc2ccc(F)cc2)nnc1-c1ccncc1` was tested. Which inhibition did it give?
The inhibition was -1.32%.

For `CCOc1ccc(C(=O)NCC2CCCO2)cc1OCC` (stereo not given), which inhibition is on record?
The inhibition was 1.97%.

With `CCOc1ccccc1NC(=S)NCC1CCCO1` (stereo not given) as the compound, how does the inhibition read?
Its inhibition is -2.09%.

For `CC(=O)c1c(C)[nH]c(C(=O)NCc2ccc(F)cc2)c1C`, which inhibition is on record?
Its inhibition is -3.52%.

For `NC(=O)NC(=O)COC(=O)c1ccc(Cl)c(S(=O)(=O)N(Cc2ccccc2)c2ccc(Cl)cc2)c1`, which inhibition is on record?
The inhibition was -3.29%.

Which inhibition does the source give for `Cc1cccc(Nc2nc(-c3cccs3)cs2)n1` here?
The inhibition was 8.51%.

With `O=C(O)c1ccc2c(c1Nc1ccccc1)C(=O)c1ccccc1C2=O` as the compound, how does the inhibition read?
Its inhibition is -2.59%.

Which inhibition does the source give for `CCNc1c(C(=O)O)ccc2c1C(=O)c1ccccc1C2=O` here?
Its inhibition is 32.2%.

`COc1ccc(C(=O)NC2CC2)cc1OC1CCN(Cc2ccccc2F)CC1` was tested. Which inhibition did it give?
Its inhibition is -1.16%.

For `Nc1nnnn1/N=C/c1cccc(O)c1`, which inhibition is on record?
The inhibition was 9.19%.

For `O=C(CSc1nc(O)c(C2CCCCC2)c(=O)[nH]1)NCC1CCCO1` (stereo not given), which inhibition is on record?
The inhibition was 14.4%.

`Cc1ccc(CNC(=O)C2CC(=O)N(c3ccc(OCC(=O)N4CCCC4)cc3)C2)cc1` (stereo not given) was tested. Which inhibition did it give?
Its inhibition is -0.42%.

How did the inhibition turn out when `O=C(c1ccc(Cl)cc1)c1cnc(-c2ccccc2)s1` was run?
Its inhibition is -2.61%.

`O=C1OC(c2ccc(F)cc2)=C/C1=C\c1ccc(O)cc1` was tested. Which inhibition did it give?
Its inhibition is -0.55%.

`Cc1ccc(C=C2C=C(c3ccccc3)OC2=O)cc1` was tested. Which inhibition did it give?
The inhibition was 6.6%.

How did the inhibition turn out when `C=CCN(C(=O)Nc1ccc(OC)cc1)c1nnc(-c2ccncc2)s1` was run?
The inhibition was -4.12%.

`Cc1cc(NC(=O)CCl)n(-c2nc3ccccc3s2)n1` was tested. Which inhibition did it give?
Its inhibition is -1.34%.

How did the inhibition turn out when `CC(=O)Nc1cc(C)nn1-c1nc2ccccc2s1` was run?
Its inhibition is -19.4%.

How did the inhibition turn out when `O=C1CSC(c2ccc(Cl)cc2)N1c1cccnc1` (stereo not given) was run?
The inhibition was 3.17%.

How did the inhibition turn out when `CCOC(=O)C1CCN(c2ncnc3c2cnn3-c2ccc(Cl)cc2)CC1` was run?
The inhibition was -26.4%.

How did the inhibition turn out when `CCOC(=O)C1CCCN(c2ncnc3c2cnn3-c2ccc(OC)cc2)C1` (stereo not given) was run?
The inhibition was -2.45%.

For `O=C(CSc1ccc(Cl)cc1)NNC(=O)c1ccco1`, which inhibition is on record?
The inhibition was 2.28%.

`O=C(CCSc1ccc(Cl)cc1)c1ccco1` was tested. Which inhibition did it give?
The inhibition was 2.25%.

With `COc1ccc(NS(=O)(=O)c2cccc(Cl)c2)cc1S(=O)(=O)N1CCCCC1` as the compound, how does the inhibition read?
The inhibition was 2.26%.

`COc1ccc(NS(=O)(=O)c2cc(Cl)ccc2Cl)cc1S(=O)(=O)N1CCCCC1` was tested. Which inhibition did it give?
Its inhibition is 10.3%.

For `Nc1nc(Cn2nnc(-c3ccccc3F)n2)nc(N2CCOCC2)n1`, which inhibition is on record?
Its inhibition is -5.97%.

For `COc1ccc(N=CC2=C(O)CCCC2=O)cc1`, which inhibition is on record?
Its inhibition is 72.2%.

For `CC1(C)CC(=O)C(C=Nc2ccc(O)cc2)=C(O)C1`, which inhibition is on record?
The inhibition was 21.5%.
